CHT inh: human CHT choline transport inhibition. hit rate 0.86% among 310,000. AID 488975. CHT-expressing cells, membrane potential dye, choline response; hits give low values. Q9GZV3. B-score at 10 µM;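 active = B-score over 3 SD under the library average, and starting fluorescence ratio not unusually high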;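 note: choline stimulus applied at its EC90 after an EC20 pre-addition; B-score computed on integrated fluorescence ratio after choline addition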
Target sequence (Q9GZV3 whole entry, looked up): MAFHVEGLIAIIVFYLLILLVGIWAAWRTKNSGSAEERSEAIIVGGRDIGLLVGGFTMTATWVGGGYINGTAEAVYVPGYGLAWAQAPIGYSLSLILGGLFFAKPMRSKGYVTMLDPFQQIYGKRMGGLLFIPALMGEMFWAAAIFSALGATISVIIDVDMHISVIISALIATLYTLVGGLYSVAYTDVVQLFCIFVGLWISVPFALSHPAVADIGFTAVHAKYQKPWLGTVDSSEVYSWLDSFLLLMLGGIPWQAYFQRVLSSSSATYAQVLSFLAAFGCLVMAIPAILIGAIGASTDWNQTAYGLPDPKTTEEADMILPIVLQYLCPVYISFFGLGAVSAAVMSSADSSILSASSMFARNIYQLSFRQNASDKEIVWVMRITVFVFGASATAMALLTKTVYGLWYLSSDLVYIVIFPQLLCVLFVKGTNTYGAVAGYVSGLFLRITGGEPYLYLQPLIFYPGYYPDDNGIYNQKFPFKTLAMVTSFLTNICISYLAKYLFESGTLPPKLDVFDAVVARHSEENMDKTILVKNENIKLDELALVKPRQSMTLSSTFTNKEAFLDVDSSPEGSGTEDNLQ
ALR inh: human ALR oxidase inhibition via reduced H2O2 | hit rate 3.8% among 290,000 | inhibition, % (concentration not given with the values) | purified ALR, DTT oxidation, H2O2 HRP-luminol luminescence | AID 485317;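 active = mean replicate inhibition above about 79%, with every replicate also reaching it, limit read from the data; inconclusive = only one of the two criteria met; inactive = mean below limit and not every replicate reaching it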
CHT allo act: human CHT allosteric activation. Q9GZV3. CHT-expressing cells, membrane potential dye, choline EC20; hits give high values; LV-AA mutant CHT in HEK293 cells. B-score at 10 µM. hit rate 0.49% among 310,000. AID 488977;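 active = initial fluorescence not abnormally high and integrated response B-score, plate-corrected, over 3 SD above library mean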
PREPL inhibitor: human PREPL enzyme inhibition; Q4J6C6; recombinant PREPL, fluorescence polarization activity-based probe; inhibition, % at 5.96 µM; hit rate 0.68% among 320,000; AID 2751; in the data active = inhibition above about 43%;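 note: 0% = enzyme with DMSO and 100% = wells lacking enzyme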
AI-2 QS modul: Vibrio harveyi AI-2 quorum sensing modulation. hit rate 0.4% among 300,000. Vibrio harveyi JMH597 AI-2 luminescence/OD600 ratio, 9 h; hits give low values; strain lacks LuxN and CqsS sensors; 0 = neutral-control median. AID 2094. activity change, % at 7.5 µM; in the data active = activity change below about -75%, passing the limit was not always enough; inconclusive = no clear call, values can overlap the other calls;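 note: luminescence divided by OD600 gain over 9 h not by final OD600 alone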
The depositor's hits bear a star; i = inactive; ? = inconclusive; . = not tested or not shown. Rows were chosen to be rich in hits. Some 5% of all compounds tested hit in one or more screens of this group.

SMILES	CHT inh	ALR inh	CHT allo act	PREPL inhibitor	AI-2 QS modul
CC1CN(C(=O)C(C)N2CCN(c3cccc(Cl)c3)CC2)CC(C)O1 (stereo not given)	i	88*	i	3	3
CCCCN(c1ccccc1)c1ncnc2nc[nH]c12	i	.	i	3	21
CN(C)c1ccc(/C=C(\NC(=O)c2ccccc2)C(=O)NCCCN2CCOCC2)cc1	i	98*	i	4	15
CC1CCCCC1NC(=O)c1ccc(NC2=NC3CS(=O)(=O)CC3S2)cc1 (stereo not given)	i	0	i	6	0
NC(N)=NCCCC(NC(=O)c1ccccc1)C(=O)Nc1ccc2ccccc2c1 (stereo not given)	i	-10	i	-3	.
CC1CCCN(C(=O)NC2CC(=O)N(c3ccc4c(c3)OCCO4)C2)C1 (stereo not given)	i	.	i	6	8
O=[N+]([O-])c1ccc(CNc2ccc(Cl)cc2)s1	i	81*	i	35	9
COc1ccc(-c2csc(NC(=O)C3CCN(c4ncnc5sc(C)c(C)c45)CC3)n2)cc1OC	i	-7	i	15	14
C=CCNC(=O)c1n[nH]c2c1CC(C(C)(C)CC)CC2 (stereo not given)	i	7	i	-8	.
COc1ccc(CCNS(=O)(=O)c2cc(C(=O)O)c(Cl)cc2Cl)cc1	i	-13	i	-6	10
Nc1cc(C(F)(F)F)ccc1Nc1ccccc1	i	98*	i	31	-26
O=S(=O)(Nc1ccc(O)cc1)c1cccc2cccnc12	i	101*	i	-10	19
CC(C)Cn1c(-c2csc(C(C)C)c2)n[nH]c1=S	i	94*	i	-7	26
O=C(CSc1nncn1-c1ccccc1)Nc1ccc(N2CCOCC2)cc1	i	99*	i	4	10
Cc1cc(C(=O)Nc2nnc(C3CCCCC3)s2)no1	i	86*	i	4	38
c1ccc(CCc2nc(-c3cccnc3)no2)cc1	i	-3	i	1	-93*
CCCn1c(NCc2cc(OC)ccc2OC)nc2ccccc21	i	89*	i	2	20
Cn1cc(-c2nnc(-c3ccccc3)o2)c2ccccc21	i	-8	i	2	3
O=C(CSc1nc2ccccc2[nH]1)N1CCN(C(=O)c2ccco2)CC1	i	1	i	-6	10
Cc1ccc(CSCC2Nc3ccc(C(=O)N4CCN(c5cccc(C)c5)C(C)C4)cc3NC2=O)cc1 (stereo not given)	i	14	i	28	13
COc1ccc(Cl)cc1NC(=O)CN1CCCC1	i	-1	i	-10	5
Cc1ccc(C(=O)N2CCN(c3ccccc3O)CC2)cc1S(=O)(=O)N1CCCCC1	i	98*	i	16	15
c1ccc2c(C3=NNC(=NC4CC4)SC3)c[nH]c2c1	i	99*	i	12	-1
CCc1nnc(N/N=C/c2cc(Br)c(O)cc2O)n1N	i	83*	i	15	28
O=C1CCCC/C1=N\Nc1ccc(C2CCCCC2)cc1	i	98*	i	-1	-28
SMILES	CHT inh	ALR inh	CHT allo act	PREPL inhibitor	AI-2 QS modul
COc1cc(C2(c3ccc(O)c(OC)c3)C(=O)Nc3c(C)cc(Br)cc32)ccc1O	i	80*	i	2	-8
C/C(=N\Nc1ccc(Cl)cc1)c1c(O)cc(C)oc1=O	i	99*	i	3	30
CC(C)[C@H](NC(=O)c1ccco1)C(=O)OCC(=O)Nc1ccccc1OC(F)F	i	0	i	3	14
O=C(C[C@@H]1C/C=C/CC[C@@H](Cc2ccc(F)cc2)C(=O)O[C@@H](c2ccccc2)CNC1=O)NCCO	.	0	.	16	.
Cc1c(NC(=S)N/N=C/c2ccc(O)cc2)c(=O)n(-c2ccccc2)n1C	i	99*	i	6	31
Cc1ccc2c(CC(=O)N(C)c3c(N)n(Cc4ccccc4)c(=O)[nH]c3=O)coc2c1	i	-8	i	8	25
C=CC[n+]1c(-c2ccccc2)csc1NC(C)(C)C	i	3	i	5	19
CCOc1ccc(/C(O)=C/C(=O)C(=O)Nc2ccc(S(=O)(=O)NC(C)=O)cc2)cc1	i	98*	i	-3	20
Cc1ccc(N2C(=O)CS/C2=C(\C(Cl)=C(Cl)Cl)[N+](=O)[O-])cc1	i	98*	i	8	19
CCN(CC(=O)Nc1ccc(OC)cc1)C(=O)c1ccc(N2CCCC2=O)cc1	.	.	.	34	.
COc1ccccc1Nc1nc(NCc2ccco2)c2ccccc2n1	i	29	i	6	16
CCN(CC)c1cccc(OCC(=O)N2c3ccccc3CC2C)c1 (stereo not given)	.	98*	.	2	.
O=C(NNC(=S)NC1CC2C=CC1C2)c1cccnc1 (stereo not given)	i	28	i	2	14
Cc1ccc(-c2nc(CSCC(=O)N3CCN(C(=O)c4ccco4)CC3)c(C)o2)cc1	i	99*	i	0	5
Cc1ccc(-c2nc(C=Nc3ccc(O)cc3)c(O)o2)cc1	.	.	.	.	-6
CCOCCCNC(=O)c1cc2c(-c3ccc(Cl)cc3)nn(C)c2s1	i	39	i	-1	9
Cn1ncc([N+](=O)[O-])c1C(=O)NC1CCCCC1	i	-2	i	-4	17
O=C(Nc1ccccn1)C1CCN(S(=O)(=O)c2ccc(Cl)cc2)CC1	i	-12	i	-5	19
Cc1cc(NC(=O)CSc2nc(C)c(C)n2CC(C)C)no1	.	93*	.	11	.
COc1cc(C(=O)NNC(=S)NC(=O)c2ccc(Cl)cc2)cc(OC)c1OC	i	96*	i	4	17
COc1ccc(-c2ccc(SCC(=O)Nc3cc(C)on3)nn2)cc1OC	i	-3	i	8	4
O=C(NNC(=S)NC(=O)c1ccccc1)c1cccnc1	i	98*	i	8	36
OCCNc1nc(N2CCCCC2)nc2ccccc12	i	.	i	-12	11
O=C(NCc1ccon1)c1ccc(OC2CCN(CCc3ccccc3)CC2)cc1	i	-5	i	2	8
CN(C)/C=C1\C(=O)Nc2ccccc21	i	99*	i	0	17
O=C(CNC(=O)c1ccccc1Br)N/N=C/c1ccc(O)cc1	i	99*	i	2	11
CCOC(=O)c1ccc(-c2c(-c3ccccc3OC)sc3cc4c(cc23)OCO4)cc1F	.	-7	.	21	.
CCOc1cc(/C=N/NC(=O)C(=O)N2CCCC2)ccc1O	i	99*	i	-4	23

From PubChem BioAssay
